# Experimental data as given in PubChem BioAssay (NCATS).
# Inconclusive results are not listed. Entries that show only a call come without a potency. The source made the active and inactive calls. The call rests on the fitted dose curve; in most records, active means well fitted inhibition curve with a large enough effect; inconclusive means small, poorly fitted or top-dose-only effect; inactive means flat fitted curve, though single readings scatter.
# Target: Phospholipid hydroperoxide glutathione peroxidase GPX4 (Homo sapiens) (UniProt P36969)
# Assay: Primary qHTS Assay for Inhibitors of Recombinant Selenoprotein Glutathione Peroxidase 4 (GPX4) (AID 1845192); further: nearly all actives have a fitted effect of over 65% in size
# Details: recombinant GPX4, GR-coupled NADPH fluorescence, 15 min; series mostly up to 50 µM
# Source text: Assay Provider: Elias S.J. Arner MD PhD.
# Department of Medical Biochemistry and Biophysics
# Karolinska Institutet, Solna, Stockholm, Sweden
# Selenoprotein glutathione peroxidases (GPX), like the ubiquitously expressed GPX1 and the ferroptosis modulator GPX4, enact their antioxidant activities by reducing hydroperoxides using glutathione. […] GPX1 and GPX4 inhibitors have thus shown promise as anti-cancer agents. Existing inhibitors are often promiscuous, or modulate GPX activity only indirectly, so novel direct inhibitors identified through screening against GPX1 and GPX4 could be valuable. Here, we developed optimized glutathione reductase (GR)-coupled GPX assays for the biochemical high-throughput screen (HTS) of almost 12,000 compounds with known mechanisms of action. Initial hits were triaged using a GR counter-screen, assessed for isoform specificity using a separate GPX2 assay, and were assessed for general selenocysteine-targeting activity using a thioredoxin reductase (TXNRD1) assay. With this suite of assays, we identified novel GPX1/GPX2- and GPX4-specific inhibitors and can here present a validated pipeline for future discovery research for selenoprotein-targeting agents.
# SEQUENCE No. (e.g., 1, 2, 3, etc.); […] (e.g., Cells, Incubation, Reagent, etc.); VALUE; DESCRIPTION.
# 1; Reagent 1; 3 uL; 333.33 nM GPx4 enzyme or no enzyme control in 1536-well, black, solid Greiner assay plate.
# 2; Compound; 25 nL; Kalypsis pin tool (Wako USA) equipped with a 1536-well pin head.
# 3; Incubation; 30 min; room temperature.
# 4; Reagent 2; 1 uL; 500 nM GR, 5 mM GSH, 2.5 mM NADPH solution
# 5; Reagent 3; 1 uL; 2.5 mM CHP in 50% EtOH.
# 6; Detection; Fluorescence; ViewLux microplate reader, excitation 340 nm and emission 450 nm.
# 7; Incubation; 15 min; room temperature.
# 8; Detection; Fluorescence; ViewLux microplate reader, excitation 340 nm and emission 450 nm.
# NOTES (numbers refer to Sequence numbers above)
# 1. 3 µL of 333.33 nM GPX4 and 0.016% BSA in assay buffer (50 mM Tris-HCl, 2 mM EDTA (pH 7.5), 150 mM NaCl) was added to columns 3-48 of 1536-well plates using a BioRAPTR Flying Reagent Dispenser (Let's Go Robotics (LGR), Carlsbad, CA). A no-enzyme control (0.01% BSA in TES assay buffer) was added to columns 1-2.
# 2. 25 nL, library and DMSO controls were added to each well with a pin tool (Kalypsys).
# 3. The assay plates were incubated for 30 minutes at room temperature.
# 4. 1 µL of master mix (500 nM glutathione reductase (GR), 5 mM reduced glutathione (GSH), 2.5 mM NADPH in assay buffer) was added.
# 5. 1 µL of cumene hydroperoxide (CHP) ([2.5 mM] in 50% EtOH) was then added within 5 minutes to initiate the reaction. Final concentrations were: 200 nM GPX4, 1 mM GSH, 0.5 mM CHP, 0.5 mM NADPH, 100 nM GR, 0.01% BSA.
# 6. Initial fluorescence readout (t=0) at 340/450 nm was measured using a ViewLux multimodal detector (PerkinElmer, Waltham, MA).
# 8. Endpoint fluorescence readout (t=15) at 340/450 nm was measured 15 min after room temperature incubation.
# Chain of Phospholipid hydroperoxide glutathione peroxidase GPX4 (Homo sapiens) (P36969 whole entry, looked up): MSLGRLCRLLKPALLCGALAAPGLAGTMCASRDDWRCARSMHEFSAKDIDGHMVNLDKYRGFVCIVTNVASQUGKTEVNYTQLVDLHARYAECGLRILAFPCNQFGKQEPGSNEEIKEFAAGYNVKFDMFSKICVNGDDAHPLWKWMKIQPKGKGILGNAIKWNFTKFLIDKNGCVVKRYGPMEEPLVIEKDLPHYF
row,Compound,Potency
1,Cc1cccn2c(=O)c(-c3nnn[nH]3)cnc12,inactive
2,O=C(OCC(O)CO)c1ccccc1Nc1ccnc2cc(Cl)ccc12 (stereo not given),inactive
3,O=C1OCCN1/N=C/c1ccc([N+](=O)[O-])o1,inactive
4,CC(=O)Nc1c(I)cc(I)c(C(=O)O)c1I,inactive
5,CCCC1O[C@@H]2C[C@H]3[C@@H]4CCC5=CC(=O)C=C[C@]5(C)[C@H]4[C@@H](O)C[C@]3(C)[C@]2(C(=O)CO)O1 (stereo not given in full),inactive
6,CN(C)CC/C=C1/c2ccccc2COc2ccc(CC(=O)O)cc21,inactive
7,N[C@@H](CCC(=O)N[C@@H](CS)C(=O)NCC(=O)O)C(=O)O,inactive
8,CC(C)NC[C@@H](O)COc1cccc2ccccc12,inactive
9,CCCCOc1ccc(OCCCN2CCOCC2)cc1,inactive
10,C[C@H]1[C@H](NC(=O)/C(=N/OC(C)(C)C(=O)O)c2csc(N)n2)C(=O)N1S(=O)(=O)O (stereo in doubt),inactive
11,CCCCc1nc(Cl)c(CO)n1Cc1ccc(-c2ccccc2-c2nn[nH]n2)cc1,inactive
12,CCN(CC)C(=O)/C(C#N)=C/c1cc(O)c(O)c([N+](=O)[O-])c1,inactive
13,NC(=NCCCCCCN=C(N)/N=C(\N)Nc1ccc(Cl)cc1)/N=C(\N)Nc1ccc(Cl)cc1,inactive
14,CC(=O)OCC(=O)[C@@]1(O)CC[C@H]2[C@@H]3CCC4=CC(=O)C=C[C@]4(C)[C@H]3[C@@H](O)C[C@@]21C,inactive
15,CCN(CCCc1ccccc1)CCCc1ccccc1,inactive
16,CCC(=O)c1c(O)cc(O)cc1O,inactive
17,CC(=O)OCC(=O)[C@@]12OC(C)(C)O[C@@H]1C[C@H]1[C@@H]3C[C@H](F)C4=CC(=O)C=C[C@]4(C)[C@@]3(F)[C@@H](O)C[C@@]12C,inactive
18,O=c1[nH]c(=O)n([C@H]2C[C@H](O)[C@@H](CO)O2)cc1C(F)(F)F,inactive
19,CC(C)(C)CC(C)(C)c1ccc(OCCOCC[N+](C)(C)Cc2ccccc2)cc1,inactive
20,COc1cc(OC)cc(OC)c1,inactive

row,Compound,Potency
1,CC1(C)O[C@@H]2C[C@H]3[C@@H]4C[C@H](F)C5=CC(=O)CC[C@]5(C)[C@H]4[C@@H](O)C[C@]3(C)[C@]2(C(=O)CO)O1,inactive
2,CC(C)N=C(N)/N=C(\N)Nc1ccc(Cl)cc1,inactive
3,Cc1c(C(C)C)c(=O)n(-c2ccccc2)n1C,inactive
4,CCCCCCc1ccc(O)cc1O,inactive
5,CCCn1c(=O)[nH]c(=O)c2[nH]cnc21,inactive
6,C[C@@H]1C[C@H]2[C@@H]3CCC4=CC(=O)C=C[C@]4(C)[C@@]3(F)[C@@H](O)C[C@]2(C)[C@H]1C(=O)CO,inactive
7,COc1ccc(CN2CCN(C(c3ccc(F)cc3)c3ccc(F)cc3)CC2)c(OC)c1OC,inactive
8,CC[C@@H](CO)NCCN[C@@H](CC)CO,inactive
9,O=C1OC(c2ccc(O)cc2)(c2ccc(O)cc2)c2ccccc21,inactive
10,O=C1OC2(c3ccc(O)cc3Oc3cc(O)ccc32)c2ccccc21,inactive
11,Nc1ccc(C(=O)O)cc1,inactive
12,Cc1ccc(C(=O)C(C)CN2CCCCC2)cc1 (stereo not given),inactive
13,O=C(CCCN1CCC(O)(c2ccc(Br)cc2)CC1)c1ccc(F)cc1,inactive
14,CC(C)COC(=O)c1ccc(N)cc1,inactive
15,CNCCC(Oc1ccccc1C)c1ccccc1 (stereo not given),inactive
16,CN(C)CC/C=C1\c2ccccc2Sc2ccc(Cl)cc21,inactive
17,c1ccc(CNCCNCc2ccccc2)cc1,inactive
18,CCN(CC)C(=O)N1CCN(C)CC1,inactive
19,O=C(O)CCCCC(=O)O,inactive
20,CC(C)n1nc(-c2cc3cc(O)ccc3[nH]2)c2c(N)ncnc21,inactive
